# Measurements taken from PubChem BioAssay (NCI).
# The panel holds about 79,000 compounds, 15% with a hit somewhere; the sample as a whole holds those more often. Unmarked numbers belong to inactive results. The source made the active and inactive calls. No stated cut-off is given here; in the data, active means growth inhibition above about 70%; inactive means the rest.
# Assays:
# [1] = NCI Yeast Anticancer Drug Screen. Data for the rad50 strain (AID 155);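 further: 0% = growth of vehicle-only cultures of the same strain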; details: S. cerevisiae rad50 strain growth inhibition, stronger effect = higher value
# Summary of the method: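 DNA repair mutant yeast, compound exposure, growth read-out; inhibition is taken relative to vehicle.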
# [2] = NCI Yeast Anticancer Drug Screen. Data for the mec2-1 strain (AID 157); details: S. cerevisiae mec2-1 strain, stronger effect = higher value
# Summary of the method: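 Compounds were applied to mec2-1 yeast cells. Their growth was then compared with that of vehicle-treated cultures to give growth inhibition.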
# [3] = NCI Yeast Anticancer Drug Screen. Data for the sgs1 mgt1 strain (AID 161);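 further: 0% = growth of cultures given vehicle only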; details: S. cerevisiae sgs1 mgt1 strain, stronger effect = higher value
# Summary of the method: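 Percent growth inhibition was derived by comparing compound-exposed mutant yeast with vehicle-exposed cultures. The strain carries alterations in DNA damage repair.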
# [4] = NCI Yeast Anticancer Drug Screen. Data for the cln2 rad14 strain (AID 165);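 further: 0% = growth equal to vehicle treated cultures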; details: S. cerevisiae cln2 rad14 strain, stronger effect = higher value
# Summary of the method: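 Strain: cln2 rad14 yeast, altered in cell cycle control and DNA damage repair. Read-out: growth inhibition vs vehicle.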
# [5] = NCI Yeast Anticancer Drug Screen. Data for the bub3 strain (AID 167); details: S. cerevisiae bub3 mutant strain, stronger effect = higher value
# Summary of the method: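 In this screen, a yeast mutant lacking normal mitotic checkpoint function is challenged with compound. Relative growth versus vehicle gives the inhibition value.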
# [6] = NCI Yeast Anticancer Drug Screen. Data for the mlh1 rad18 strain (AID 175); details: S. cerevisiae mlh1 rad18 strain growth inhibition, stronger effect = higher value
# Summary of the method: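 A repair-deficient yeast strain is exposed to test compound, and growth is scored relative to vehicle-treated controls.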
# [7] = at 5.0 µM (retest, dose inferred, filed as 0.5)
# [8] = at 50.0 µM (retest, dose inferred, filed as 5.0)
Structure (SMILES),"growth inhibition [1, 7]","growth inhibition [1, 8]",growth inhibition ([1]; at 50.0 µM),"growth inhibition [2, 7]","growth inhibition [2, 8]",growth inhibition ([2]; at 50.0 µM),"growth inhibition [3, 7]","growth inhibition [3, 8]",growth inhibition ([3]; at 50.0 µM),"growth inhibition [4, 7]","growth inhibition [4, 8]",growth inhibition ([4]; at 50.0 µM),"growth inhibition [5, 7]","growth inhibition [5, 8]",growth inhibition ([5]; at 50.0 µM),"growth inhibition [6, 7]","growth inhibition [6, 8]",growth inhibition ([6]; at 50.0 µM)
CC(C)(C)CC(C)(C)c1ccc(OCCSC(=N)N)cc1,95% (active),100% (active),99.3% (active),99% (active),100% (active),99.6% (active),75% (active),99% (active),99.2% (active),99% (active),99% (active),98.6% (active),99% (active),100% (active),99.4% (active),99% (active),99% (active),99.2% (active)
COC(=O)C([NH-])c1ccccc1.COC(=O)C([NH-])c1ccccc1.[Cl][Pt+2][Cl] (configuration not stated),16%,81% (active),69%,11%,37%,46.9%,39%,76% (active),76.3% (active),0%,43%,58%,5%,27%,30.2%,21%,60%,76.7% (active)
S=C(NCCNC(=S)[S][Sn]([c]1ccccc1)([c]1ccccc1)[c]1ccccc1)[S][Sn]([c]1ccccc1)([c]1ccccc1)[c]1ccccc1,97% (active),93% (active),89.8% (active),98% (active),96% (active),90.8% (active),97% (active),94% (active),91.5% (active),96% (active),93% (active),87.9% (active),98% (active),94% (active),90% (active),98% (active),91% (active),89.8% (active)
COc1cc2c(cc1O)C1Cc3ccc(OC)c(O)c3C(C2)N1C (configuration not stated),22%,21%,66.3%,22%,10%,-3.45%,16%,13%,-4.65%,22%,19%,-5.45%,16%,24%,-5.65%,23%,20%,-68%
O=C1Nc2ccccc2/C1=C/c1ccc(Cl)c(Cl)c1,-1%,71% (active),78.3% (active),-8%,89% (active),80.3% (active),-4%,73% (active),65.5%,20%,94% (active),74.1% (active),-10%,94% (active),74.7% (active),5%,89% (active),78% (active)
CC(=O)c1c(CO[N+](=O)[O-])n([O-])c2ccccc2[n+]1=O,11%,60%,69.4%,7%,20%,13.6%,13%,40%,42.5%,-1%,17%,22%,-1%,-4%,15.7%,1%,33%,45.9%
CC(C)(CN1CCCCC1)C(=O)/C=C/c1ccc(Cl)c(Cl)c1,60%,97% (active),93.3% (active),27%,98% (active),94.7% (active),31%,96% (active),93.2% (active),28%,96% (active),91.8% (active),47%,96% (active),92.9% (active),52%,97% (active),92.7% (active)
O=C(c1ccccc1)C1OC1c1ccccc1Cl (configuration not stated),1%,40%,-13.7%,-4%,21%,-4.4%,7%,54%,-12.7%,4%,23%,-52.2%,3%,61%,-3.7%,12%,78% (active),-9%
C[n+]1c(/C=C/c2ccc([N+](=O)[O-])cc2)ccc2ccccc21,6%,85% (active),42%,-2%,89% (active),60.8%,2%,77% (active),69.7%,12%,77% (active),82.7% (active),-2%,92% (active),11.7%,16%,92% (active),80.2% (active)
